In PubChem BioAssay (NCATS):
“And” between values parts separate entries of the source, which are not always exact repeats. Equal entries are not always repeated. A number with no mark means an inactive call. Results filed as inconclusive are left out. The source made the active and inactive calls. Unless noted, calls come from the whole dose curve; as a rule, active = well fitted curve in either direction with a large enough effect (not every such curve was filed as active); inconclusive = small, poorly fitted or top-dose-only effect, or another doubt; inactive = flat fitted curve, though single readings scatter.

Legend:
[1] = AP1 Signaling Pathway (AID 357);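 note: ME-180 reporter cells stimulated with EGF at its EC50 level; % is set by controls: 0 for no effect and ±100 for the full control effect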
In short: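 Cells are seeded overnight, exposed to compound titrations and an EC50 level of EGF for 5 hours at 37 °C, then loaded with CCF4 dye for 2.5 hours. Beta-lactamase activity under the AP-1 element is read as a blue/green ratio.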

[2] = NFAT Signaling Pathway (AID 444); settings: Jurkat NFAT-bla M1, carbachol, beta-lactamase ratio, 5 h;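 note: carbachol stimulus at about its EC50 of 1 µM final; % is set by controls: 0 for no effect and ±100 for the full control effect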
In short: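 Jurkat cells carrying an NFAT-driven β-lactamase reporter and co-transfected muscarinic M1 receptor were treated with compound plus carbachol (1 uM final, an EC50 level) for 5 h at 37 °C. CCF4 loading followed for 1 h at RT; 460/530 nm ratio gave %activity.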

[3] = molecular target: Glucocorticoid receptor (Homo sapiens) (UniProt P04150); assay: GR-GFP Redistribution (AID 450;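 active = compounds whose dose series gives a full or clear partial fitted curve of increased nuclear translocation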; note: potency is the fitted concentration of half-maximal effect); settings: U2OS GR-GFP nuclear translocation, laser cytometry, 2 h
[4] = molecular target: Glucocorticoid receptor (Homo sapiens) (UniProt P04150); assay: GR-EFC Redistribution (AID 451; calls by dose curve; note: potency is the fitted concentration of half-maximal effect); settings: CHO-K1 GR-EFC translocation, beta-gal luminescence, 2 h
In short: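 CHO-K1 cells stably expressing nuclear-localized β-gal enzyme acceptor and GR fused C-terminally to the enzyme donor fragment; ligand-driven nuclear translocation restores β-gal by complementation. Compounds titrated up to 46 uM final, 2 h at 37 °C; luminescence read.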

[5] = molecular target: Mitogen-activated protein kinase 10 (Mus musculus) (UniProt Q61831); assay: JNK3 AlphaScreen Assay (AID 530);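 note: kinase came from lysate of stimulated human HepG2 cells; signal reports phosphorylation of biotinylated GST-cJun 1-79 at Ser73 with 10 µM ATP; % is set by controls: 0 for no effect and ±100 for the full control effect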
In short: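 Inhibitors reduce antibody binding to phosphorylated biotin-cJun, lowering AlphaScreen luminescence. Lysates from HepG2 cells pre-activated by IL-1beta plus TNF-alpha supplied JNK3; compounds were titrated.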

[6] = molecular target: 3',5'-cyclic-AMP phosphodiesterase 4B (Homo sapiens) (UniProt Q07343); assay: qHTS Assay for Inhibitors of PDE-IV (AID 607; active = well fitted activation curve with a large enough effect in the main read-out, with a control signal flat, not every such curve was filed as active; note: % of control where 0% means no effect)
In short: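 The readout is membrane depolarisation from a cAMP-sensing CNG channel, detected with a potential dye at ex 535/em 590. Cells were HEK293-derived (endogenous PDE-IV) at 1000 cells/well, titrated up to 22.9 uM final.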

[7] = molecular target: Cytochrome P450 1A2 (Homo sapiens) (UniProt P05177); assay: p450-cyp1a2 (AID 410; calls by dose curve; note: potency is the fitted concentration of half-maximal effect;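 for activity change, negative = inhibition: -100% = full effect of reference inhibitor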)
In short: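 Luminescent readout of luciferin formed from Luciferin-ME by human CYP1A2; data normalized against complete inhibition by 57 uM furafylline. Enzyme 20nM, substrate 100uM at Km, 100mM KPO4 buffer, 60 min reaction at room temperature.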

[8] = Cell Viability - BJ (AID 421; calls by dose curve;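 note: potency is the fitted concentration of half-maximal effect; cells exposed to compound for 40 hours at 37 °C before readout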); settings: BJ fibroblast viability, qHTS
In short: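 Cytotoxicity in human BJ foreskin fibroblasts is scored as loss of cellular ATP after a 40-hour exposure, measured by luciferase luminescence. Controls are DMSO and 100 uM tamoxifen.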

[9] = Cell Viability - Jurkat (AID 426;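 active = dose-dependent loss of cell ATP signal giving a full or clear fitted curve, ranked by lower potency value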; note: potency is the fitted concentration of half-maximal effect); settings: qHTS
In short: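 qHTS, 1536-well; Jurkat E6-1, 5000 cells/well, complete medium; cpd 40 hr, 37 °C; CellTiter-Glo 20 min RT; luminescence. AC50 by Hill fit.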

[10] = Cell Viability - HepG2 (AID 433; calls by dose curve;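 note: potency is the fitted concentration of half-maximal effect; potency for ATP loss meaning cytotoxicity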); settings: qHTS
In short: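 ATP luminescence (CellTiter-Glo) after 40 h compound exposure, 37 °C, HepG2, 1500 cells/well, complete medium. Normalized: DMSO = basal, 100 uM tamoxifen = 100% inhibition. AC50 via standard Hill equation.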

[11] = Cell Viability - MRC5 (AID 434; calls by dose curve;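 note: potency is the fitted concentration of half-maximal effect; potency reflects cytotoxicity seen as loss of intracellular ATP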); settings: MRC5 lung fibroblast viability, qHTS
In short: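 MRC5 normal human lung fibroblasts (1500/well) were treated with compounds for 40 hr at 37 °C in complete medium, and viable cells were measured as intracellular ATP by CellTiter-Glo luminescence. AC50 came from Hill fits, normalized to DMSO and 100 uM tamoxifen.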

[12] = Cell Viability - SK-N-SH (AID 435; calls by dose curve; note: potency is the fitted concentration of half-maximal effect); settings: SK-N-SH neuroblastoma cell viability qHTS
In short: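 CellTiter-Glo ATP luminescence, 20 min RT read; cells pre-plated 5 hr, compound 40 hr at 37 °C, 1500 cells/well, complete medium. Normalized DMSO = 0, 100 uM tamoxifen = 100% inhibition; Hill-fit AC50.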

[13] = Cell Viability - N2a (AID 540; active = well fitted curve in the direction sought with a large enough effect; an effect the other way counts as inactive or inconclusive;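 note: plate controls were DMSO alone for no effect and tamoxifen control for full effect; nearly all actives have a fitted effect of over 45% in size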); settings: N2a mouse neuroblastoma cell viability; at 92.2 µM (top of the series)
In short: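 Luminescent ATP signal (CellTiter-Glo, 20 min at room temperature) served as the viability read-out after N2a cells were treated with compounds for 40 hours at 37 °C. Concentration-response data were fitted to the Hill equation for AC50.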

[14] = Cell Viability - NIH 3T3 (AID 541; active = well fitted curve in the direction sought with a large enough effect; an effect the other way counts as inactive or inconclusive;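 note: plate controls were DMSO alone for no effect and tamoxifen positive control for full effect; nearly all actives have a fitted effect of over 25% in size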)
In short: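 Luminescent ATP signal (CellTiter-Glo) served as the viability read-out after NIH 3T3 cells were exposed to compounds over a concentration range for 40 hr at 37 °C. Hill-equation modelling of concentration-response data gave AC50.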

[15] = Cell Viability - HUV-EC-C (AID 542; active = well fitted curve in the direction sought with a large enough effect; an effect the other way counts as inactive or inconclusive; note: % is set by controls: 0 for no effect and ±100 for the full control effect; nearly all actives have a fitted effect of over 35% in size)
In short: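 qHTS cytotoxicity: HUV-EC-C, 1000 cells/well, 5 hr settle, compound 40 hr 37 °C, CellTiter-Glo, luminescence. AC50 via Hill equation.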

[16] = Cell Viability - H-4-II-E (AID 543; active = well fitted curve in the direction sought with a large enough effect; an effect the other way counts as inactive or inconclusive; note: % is set by controls: 0 for no effect and ±100 for the full control effect; nearly all actives have a fitted effect of over 35% in size)
In short: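 Luminescent ATP signal (CellTiter-Glo) served as the viability read-out, with cytotoxicity seen as a concentration-dependent ATP drop. Cells were treated for 40 hours in complete medium. AC50 values derive from Hill-equation modelling.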

[17] = Cell Viability - Renal Proximal Tubule (AID 545; active = well fitted curve in the direction sought with a large enough effect; an effect the other way counts as inactive or inconclusive;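 note: 0% = DMSO only and -100% = 100 µM tamoxifen; nearly all actives have a fitted effect of over 40% in size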)
In short: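 Rat kidney proximal tubule cells, freshly isolated; 1000 cells/well, 5 hr settle, compound 40 hr 37 °C. CellTiter-Glo 20 min RT, luminescence read. AC50 by standard Hill fit.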

[18] = Cell Viability - Mesenchymal (AID 546; active = well fitted curve in the direction sought with a large enough effect; an effect the other way counts as inactive or inconclusive;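 note: cells exposed to compound for 40 hours before reading; 0% = DMSO only and -100% = 100 µM tamoxifen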); settings: mesenchymal cells viability, qHTS; at 91.7 µM (top of the series)
In short: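 Normal human renal glomerulus-derived kidney mesenchymal cells, 1000 per well in complete medium, were treated with compounds for 40 hr at 37 °C. Viability was read as intracellular ATP by CellTiter-Glo luminescence; AC50 values came from Hill-equation fits of qHTS concentration-response data.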

[19] = molecular target: Lysosomal acid glucosylceramidase (Homo sapiens) (UniProt P04062); assay: Glucocerebrosidase-p2 (AID 348; in the data active = potency below about 10 µM; note: potency is the fitted concentration of half-maximal effect); settings: purified GBA, blue fluorogenic substrate, 40 min
In short: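 Compounds titrated from 0.6 nM upwards against 0.2 nM enzyme in pH 5.9 citric acid/KH2PO4, taurocholate, tween-20; blue fluorogenic substrate 80 uM, 40 min room temperature, stopped and read Ex 365/Em 440 for AC50.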

Glucocorticoid receptor (Homo sapiens), sequence (P04150 whole entry, looked up, the tested form may be a part): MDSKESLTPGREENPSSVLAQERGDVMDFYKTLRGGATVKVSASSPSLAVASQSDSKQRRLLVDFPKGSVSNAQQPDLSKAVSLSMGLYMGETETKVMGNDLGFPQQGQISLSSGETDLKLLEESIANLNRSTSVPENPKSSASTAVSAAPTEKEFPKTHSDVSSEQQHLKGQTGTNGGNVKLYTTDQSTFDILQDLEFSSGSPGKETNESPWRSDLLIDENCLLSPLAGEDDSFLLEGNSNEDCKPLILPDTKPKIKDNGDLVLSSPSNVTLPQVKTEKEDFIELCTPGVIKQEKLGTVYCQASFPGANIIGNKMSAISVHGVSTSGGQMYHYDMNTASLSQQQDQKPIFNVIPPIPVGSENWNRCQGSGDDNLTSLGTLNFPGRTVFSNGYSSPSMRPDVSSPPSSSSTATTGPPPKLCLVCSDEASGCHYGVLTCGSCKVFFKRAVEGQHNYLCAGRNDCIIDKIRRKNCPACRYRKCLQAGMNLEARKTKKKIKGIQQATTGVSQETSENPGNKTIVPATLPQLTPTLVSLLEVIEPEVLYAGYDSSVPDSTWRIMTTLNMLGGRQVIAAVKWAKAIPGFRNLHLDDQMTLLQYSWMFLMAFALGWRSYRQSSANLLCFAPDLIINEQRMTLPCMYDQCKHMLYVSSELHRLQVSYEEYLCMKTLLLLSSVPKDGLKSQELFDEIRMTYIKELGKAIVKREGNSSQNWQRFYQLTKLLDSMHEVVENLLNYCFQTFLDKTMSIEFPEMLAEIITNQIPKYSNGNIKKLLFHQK
3',5'-cyclic-AMP phosphodiesterase 4B (Homo sapiens), sequence (Q07343 whole entry, looked up): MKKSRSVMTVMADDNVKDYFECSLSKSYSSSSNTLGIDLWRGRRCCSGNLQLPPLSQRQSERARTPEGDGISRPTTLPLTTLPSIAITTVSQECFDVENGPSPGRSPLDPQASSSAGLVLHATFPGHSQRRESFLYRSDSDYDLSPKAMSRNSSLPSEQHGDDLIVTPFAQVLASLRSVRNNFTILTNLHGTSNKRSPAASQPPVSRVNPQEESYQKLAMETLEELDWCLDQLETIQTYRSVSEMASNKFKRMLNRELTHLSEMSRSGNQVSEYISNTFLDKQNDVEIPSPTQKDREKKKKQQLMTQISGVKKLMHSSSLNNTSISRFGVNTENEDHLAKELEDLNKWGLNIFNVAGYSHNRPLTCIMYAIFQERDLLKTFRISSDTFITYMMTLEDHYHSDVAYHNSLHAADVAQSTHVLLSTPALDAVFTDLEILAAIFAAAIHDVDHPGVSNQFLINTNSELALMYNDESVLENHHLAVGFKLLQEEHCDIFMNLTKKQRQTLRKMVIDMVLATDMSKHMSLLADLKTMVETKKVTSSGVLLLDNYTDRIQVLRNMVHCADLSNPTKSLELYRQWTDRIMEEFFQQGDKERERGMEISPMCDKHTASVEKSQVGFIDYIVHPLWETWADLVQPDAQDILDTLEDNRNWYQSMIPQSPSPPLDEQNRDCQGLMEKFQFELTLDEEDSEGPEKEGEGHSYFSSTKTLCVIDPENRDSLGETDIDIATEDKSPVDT
Cytochrome P450 1A2 (Homo sapiens), sequence (P05177 whole entry, looked up): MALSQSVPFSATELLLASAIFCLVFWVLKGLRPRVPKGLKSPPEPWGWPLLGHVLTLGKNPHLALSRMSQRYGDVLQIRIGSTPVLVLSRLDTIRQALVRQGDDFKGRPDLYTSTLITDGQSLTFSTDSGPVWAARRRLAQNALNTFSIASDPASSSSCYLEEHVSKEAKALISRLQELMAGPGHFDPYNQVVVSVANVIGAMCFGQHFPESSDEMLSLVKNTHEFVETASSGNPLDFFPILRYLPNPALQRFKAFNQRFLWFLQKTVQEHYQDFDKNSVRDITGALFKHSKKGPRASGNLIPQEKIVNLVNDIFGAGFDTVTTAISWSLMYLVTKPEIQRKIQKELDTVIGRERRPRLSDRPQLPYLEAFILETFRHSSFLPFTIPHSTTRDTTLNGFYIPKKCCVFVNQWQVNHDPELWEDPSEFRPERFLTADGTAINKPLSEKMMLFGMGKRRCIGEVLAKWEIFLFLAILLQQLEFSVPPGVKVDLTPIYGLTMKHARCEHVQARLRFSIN
Lysosomal acid glucosylceramidase (Homo sapiens), sequence (P04062 whole entry, looked up): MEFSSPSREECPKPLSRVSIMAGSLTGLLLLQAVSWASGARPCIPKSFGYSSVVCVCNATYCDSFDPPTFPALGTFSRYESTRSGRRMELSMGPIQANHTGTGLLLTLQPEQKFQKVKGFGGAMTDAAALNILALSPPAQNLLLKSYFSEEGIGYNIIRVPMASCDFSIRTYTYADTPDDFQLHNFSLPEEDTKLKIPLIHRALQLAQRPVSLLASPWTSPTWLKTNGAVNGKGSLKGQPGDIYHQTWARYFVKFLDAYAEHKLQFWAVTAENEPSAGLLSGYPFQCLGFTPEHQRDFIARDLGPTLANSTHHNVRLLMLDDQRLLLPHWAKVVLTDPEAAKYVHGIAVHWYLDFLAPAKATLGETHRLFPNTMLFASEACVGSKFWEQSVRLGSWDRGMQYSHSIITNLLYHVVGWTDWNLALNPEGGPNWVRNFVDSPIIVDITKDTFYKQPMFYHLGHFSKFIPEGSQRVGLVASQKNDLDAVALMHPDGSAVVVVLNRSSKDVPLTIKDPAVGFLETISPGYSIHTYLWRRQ

Question: For CC1(C)S[C@@H]2[C@H](NC(=O)Cc3ccccc3)C(=O)N2[C@H]1C(=O)O, which outcome [1] is on record?
Answer: The outcome was “inactive”.

Question: What about the activity change, negative = inhibition ([2]; at 17.2 µM (top of the series)) of the same compound?
Answer: Its activity change, negative = inhibition is -9.19% and 5.43%.

Question: What about the Potency [3] of the same compound?
Answer: The Potency was > 20.6 µM.

Question: What about the Potency [4] of the same compound?
Answer: The Potency was > 20.6 µM.

Question: And the outcome [5]?
Answer: The outcome was “inactive”.

Question: What about the outcome [6] of the same compound?
Answer: The outcome was “inactive”.

Question: Which results are given for COc1ccc(CCNC[C@H](O)c2ccc(O)cc2)cc1OC?
Answer: outcome [1]: inactive; Potency [7]: inactive; activity change, negative = inhibition ([2]; at 38 µM (top of the series)): -28.1%; Potency [3]: > 46 µM; Potency [4]: > 46 µM; outcome [5]: inactive; outcome [6]: inactive

Question: Which results are given for CCCC(=O)Nc1ncnc2c1ncn2[C@@H]1O[C@@H]2COP(=O)(O)O[C@H]2[C@H]1OC(=O)CCC?
Answer: outcome [1]: inactive; activity change, negative = inhibition ([2]; at 17.2 µM (top of the series)): -26.8%; Potency [3]: > 46 µM and > 20.6 µM; Potency [4]: > 46 µM; outcome [5]: inactive

Question: Which outcome [1] does the source give for CN1Cc2c(N)cccc2C(c2ccccc2)C1 (centres undefined) here?
Answer: The outcome was “inactive”.

Question: And the Potency [3]?
Answer: Its Potency is > 20.6 µM.

Question: For C[C@@H]1C[C@H]2[C@@H]3CCC4=CC(=O)C=C[C@]4(C)[C@@]3(F)[C@@H](O)C[C@]2(C)[C@@]1(O)C(=O)COP(=O)(O)O, which outcome [1] is on record?
Answer: Its outcome is “inactive”.

Question: With Nc1c(Br)cc(Br)cc1CNC1CCC(O)CC1 (centres undefined) as the compound, how does the outcome [1] read?
Answer: The outcome was “inactive”.

Question: What about the activity change, negative = inhibition ([2]; at 17.2 µM (top of the series)) of the same compound?
Answer: The activity change, negative = inhibition was 0.0265%.

Question: What about the Potency [3] of the same compound?
Answer: The Potency was > 20.6 µM.

Question: And the Potency [4]?
Answer: The Potency was > 20.6 µM.

Question: What about the outcome [5] of the same compound?
Answer: Its outcome is “inactive”.

Question: And the outcome [6]?
Answer: Its outcome is “inactive”.

Question: For CCOc1ccc2c(c1)C(C)=CC(C)(C)N2, which outcome [1] is on record?
Answer: Its outcome is “inactive”.

Question: And the Potency [7]?
Answer: The Potency was 5.01 µM (active).

Question: And the Potency [8]?
Answer: The Potency was > 92 µM.

Question: And the Potency [9]?
Answer: The Potency was > 92 µM.

Question: And the Potency [10]?
Answer: The Potency was > 92 µM.

Question: And the Potency [11]?
Answer: Its Potency is > 92 µM.

Question: What about the Potency [12] of the same compound?
Answer: The Potency was > 92 µM.

Question: What about the activity change, negative = inhibition ([2]; at 17.2 µM (top of the series)) of the same compound?
Answer: The activity change, negative = inhibition was 4.3%.

Question: What about the outcome [5] of the same compound?
Answer: Its outcome is “inactive”.

Question: And the activity change, negative = cytotoxicity [13]?
Answer: Its activity change, negative = cytotoxicity is -9.52%.

Question: And the outcome [14]?
Answer: Its outcome is “inactive”.

Question: And the Potency [15]?
Answer: The Potency was “inactive”.

Question: And the Potency [16]?
Answer: The Potency was “inactive”.

Question: And the outcome [17]?
Answer: Its outcome is “inactive”.

Question: And the activity change, negative = cytotoxicity [18]?
Answer: Its activity change, negative = cytotoxicity is 9.89%.

Question: And the outcome [6]?
Answer: Its outcome is “inactive”.

Question: With CN(C)CCCN1c2ccccc2C(C)(C)c2ccccc21 as the compound, how does the Potency [19] read?
Answer: The Potency was > 11.4 µM.

Question: And the Potency [7]?
Answer: The Potency was 5.01 µM (active).

Question: What about the Potency [3] of the same compound?
Answer: Its Potency is > 46 µM.

Question: And the Potency [4]?
Answer: The Potency was > 9.22 µM.

Question: And the activity change, negative = inhibition [5]?
Answer: The activity change, negative = inhibition was -0.792% [at 11.4 µM].

Question: What about the outcome [6] of the same compound?
Answer: Its outcome is “inactive”.

Question: Which outcome [1] does the source give for Cc1onc(-c2ccccc2)c1C(=O)N[C@@H]1C(=O)N2[C@@H]1SC(C)(C)[C@@H]2C(=O)O here?
Answer: Its outcome is “inactive”.

Question: And the activity change, negative = inhibition ([2]; at 17.2 µM (top of the series))?
Answer: The activity change, negative = inhibition was 24.2%.

Question: What about the Potency [3] of the same compound?
Answer: The Potency was > 20.6 µM.

Question: Which outcome [1] does the source give for CC(=O)OCC(=O)[C@@]12OC3(CCCC3)O[C@@H]1C[C@H]1[C@@H]3CCC4=CC(=O)C=C[C@]4(C)[C@@]3(F)[C@@H](O)C[C@@]12C here?
Answer: The outcome was “inactive”.

Question: What about the Potency [3] of the same compound?
Answer: The Potency was 0.000571 µM (active).
